Source: PubChem (Sanford-Burnham Center for Chemical Genomics)
TRAIL sens C8: viability loss with TRAIL in NB7+C8 cells, primary screen, TRAIL sensitizer project, cell-based, ATPlite luminescence | inhibition (viability loss, TRAIL sensitization), % at 10 µM | 360,000 compounds, 1% hits;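 active means compounds causing at least 50% loss of cell viability in the single-dose screen, relative to plate controls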
PPC-1+TRAIL kill: compounds killing PPC-1 cancer cells with TRAIL present, primary screen, TRAIL potentiator project, ATPLite luminescence, uHTS; cell killing (% activity), % at 4 µM or 5 µM; PPC-1 cells + TRAIL, ATPLite viability luminescence; 220,000 compounds, 0.41% hits;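 active means cell killing above 50% in the first pass at 4 µM, then a duplicate retest at 5 µM averaging 50% or more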
SENP6 block: SENP6 protease inhibitors, primary screen, biochemical, luminescence, uHTS; inhibition, % at 10 µM; AID 2599, 2010; Recombinant SENP6 catalytic domain, aminoluciferin luminescence; Sentrin-specific protease 6 (Homo sapiens), Q9GZR1; 330,000 compounds, 1.8% hits;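 active means inhibition above about 50% at the single tested dose, limit read from the data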
SENP8 block-1: human SENP8 protease inhibitors, primary screen, biochemical, fluorescence, Nedd8 protein substrate, uHTS; Sentrin-specific protease 8 (Homo sapiens), Q96LD8; recombinant SENP8; inhibition, % at 20 µM; 360,000 compounds, 0.64% hits; AID 602440, 2012; in the data active means inhibition mostly above about 40%, no sharp cut-off; inactive means mostly below about 27%
Target sequence (Q96LD8 whole entry, looked up): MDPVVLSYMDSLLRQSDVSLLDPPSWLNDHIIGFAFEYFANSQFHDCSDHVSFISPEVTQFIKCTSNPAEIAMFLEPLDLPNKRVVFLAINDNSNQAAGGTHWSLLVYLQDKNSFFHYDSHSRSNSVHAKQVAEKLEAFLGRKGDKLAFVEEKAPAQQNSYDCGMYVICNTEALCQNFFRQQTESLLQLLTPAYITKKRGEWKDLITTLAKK
SENP8 block-2: SENP8 protease inhibitors, primary screen, biochemical, luminescence; Sentrin-specific protease 8 (Homo sapiens), Q96LD8; purified SENP8, Z-RLRGG-aminoluciferin cleavage; inhibition, % at 10 µM; 330,000 compounds, 1.2% hits; AID 2540, 2010; in the data active means inhibition above about 50%
SENP7 block: SENP7 protease inhibitors, primary screen, biochemical, luminescence, uHTS; 330,000 compounds, 1.5% hits; inhibition, % at 5 µM; recombinant SENP7, Z-RLRGG-aminoluciferin luminescence, 40 min; AID 434973, 2010;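 active means inhibition above about 50% at the single test dose, limit read from the data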
Target sequence (Q9BQF6 706-1050 limits assumed): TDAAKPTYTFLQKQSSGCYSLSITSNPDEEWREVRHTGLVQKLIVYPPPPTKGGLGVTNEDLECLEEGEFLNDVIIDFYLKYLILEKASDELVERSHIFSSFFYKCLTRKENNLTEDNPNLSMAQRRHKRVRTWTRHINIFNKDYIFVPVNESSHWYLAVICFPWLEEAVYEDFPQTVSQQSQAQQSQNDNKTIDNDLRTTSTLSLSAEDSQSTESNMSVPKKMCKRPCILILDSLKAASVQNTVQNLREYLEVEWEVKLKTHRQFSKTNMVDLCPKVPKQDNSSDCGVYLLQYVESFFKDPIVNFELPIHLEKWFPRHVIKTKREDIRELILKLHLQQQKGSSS
SENP8 conf: human SENP8 protease inhibitors, confirmation, biochemical, Nedd8 protein substrate, single concentration | shares compounds with SENP8 block-1 | purified SENP8, Nedd8-AMC/pro-Nedd8 cleavage fluorescence, 30 min | inhibition, % at 25 µM | 1,400 compounds, 15% hits; in the data active means inhibition mostly above about 39%, no sharp cut-off; inactive means mostly below about 34%
Large screens that a line does not name were inactive (follow-up assays come after a bar, where shown). Most compounds without a hit are left out; they make up all but 3% or so of the library.

COC(=O)[C@@]12C[C@@H](CC(=O)N3CCN(C(=O)c4ccco4)CC3)C(=O)N(Cc3cccc4ccccc34)C1=CCC(C)(C)C2	none (no result: PPC-1+TRAIL kill, SENP6 block, SENP8 block-2, SENP7 block)
COC(=O)/C=C1\N/C(=N\c2nc(C)cc(C)n2)N(c2ccc(Cl)cc2)C1=O	none
CSc1ccc(C=NNc2ccc(S(=O)(=O)Nc3ccccc3C(=O)O)cc2[N+](=O)[O-])cc1	none (no result: PPC-1+TRAIL kill)
O=[N+]([O-])c1ccc(C=NN2CCOCC2)s1	SENP8 block-1 48 (no result: PPC-1+TRAIL kill, SENP6 block, SENP8 block-2, SENP7 block) | SENP8 conf 50
Cc1cc(C(=O)CN2CCCC(C)C2)c(C)n1-c1ccc(F)cc1 (stereo not given)	none
COc1ccc(Cl)cc1NC(=O)CN1C(=O)NC2(CCCC2)C1=O	none (no result: PPC-1+TRAIL kill)
C[C@H](NC(=O)c1ccccc1Cl)C(=O)OCc1cn2cc(Cl)ccc2n1	none (no result: PPC-1+TRAIL kill)
O=C(NC(=S)Nc1ccc(NC(=O)c2ccccc2)cc1)c1ccc(F)cc1	none (no result: PPC-1+TRAIL kill)
CN(C)CCCN(C(=O)c1ccc(S(=O)(=O)N2CCc3ccccc3C2)cc1)c1nc2c(F)cc(F)cc2s1	none (no result: PPC-1+TRAIL kill)
Cc1ccc(C(=O)Nc2ccc(Br)cc2)cc1S(=O)(=O)Nc1ccccn1	none
Cc1cc2c(NC(=O)CC(C)(C)CC(=O)O)cccc2nn1	SENP8 block-1 44 | SENP8 conf inactive
COc1cccc(NC(=O)CN(C)C(=O)CSc2ccc3c(c2)OCCO3)c1	none (no result: PPC-1+TRAIL kill)
O=C1CC(c2ccco2)CC(O)=C1C=NCC1CCNCC1 (stereo not given)	SENP8 block-1 65 | SENP8 conf inactive
Cc1ccc2nc(-c3ccccc3)cc(C(=O)N3CCN(S(=O)(=O)c4c(C)noc4C)CC3)c2c1	none (no result: PPC-1+TRAIL kill)
CN1CCN(Cc2nc3ccccc3c(=O)n2Cc2nc(-c3ccc([N+](=O)[O-])cc3)cs2)CC1	SENP8 block-1 47 | SENP8 conf inactive
CCOC(=O)C1=C(C)NC(=O)NC1c1ccc(OCCO)c(OC)c1 (stereo not given)	SENP8 block-1 40 | SENP8 conf inactive
O=C(NCc1cc([N+](=O)[O-])ccc1O)c1cc(-c2ccncc2)nc2ccccc12	none (no result: PPC-1+TRAIL kill)
CC(=O)Nc1ccc(NC(=O)COC(=O)c2ccc([N+](=O)[O-])o2)cc1	SENP8 block-1 34 (no result: PPC-1+TRAIL kill) | SENP8 conf 85
O=C(O)c1cc2ccccc2c2c1C(=O)c1ccccc1-2	none (no result: PPC-1+TRAIL kill, SENP6 block, SENP8 block-2, SENP7 block)
CC(C)c1ccc2[nH]c(O)c(N=NC(=O)c3cccc(S(=O)(=O)Nc4ccc(Cl)cc4)c3)c2c1	none
Cc1cc(O)c(C(C)C)cc1N=Cc1ccccc1O	SENP8 block-1 82 | SENP8 conf inactive
O=C(NC1CCCCC1)Oc1ccccc1	SENP8 block-1 40 | SENP8 conf inactive
CC(=O)Nc1ccc(Br)cc1C(=O)C(=O)O	none
O=C(Nc1ccc(N2CCN(C(=O)c3ccccc3)CC2)cc1)c1ccc([N+](=O)[O-])o1	TRAIL sens C8 70, SENP8 block-1 51 (no result: SENP6 block, SENP8 block-2, SENP7 block) | SENP8 conf inactive
Nc1cc2[nH]c(=O)c3ccccc3c2cc1[N+](=O)[O-]	none (no result: PPC-1+TRAIL kill, SENP6 block, SENP8 block-2, SENP7 block)
CCN(C(=O)c1ccco1)c1nnc(-c2cccnc2)s1	none (no result: PPC-1+TRAIL kill)
O=C(Cc1ccccc1)N/N=C/c1cccs1	none
CC(C)[C@@H](C(=O)N[C@@H](CCc1ccc(O)cc1)C(=O)O)N(C)C(=O)[C@H](CO)NC(=O)[C@@H](O)[C@H](N)CCCCCCCCl	SENP8 block-1 55 (no result: PPC-1+TRAIL kill, SENP6 block, SENP8 block-2, SENP7 block) | SENP8 conf inactive
c1ccc2[nH]c3cc4ncnc4cc3nc2c1	SENP8 block-1 48 | SENP8 conf 60
Cc1[nH][nH]c(=O)c1C(c1c(C)[nH][nH]c1=O)c1cn(Cc2ccccc2Cl)c2ccccc12	SENP8 block-1 79 (no result: SENP6 block, SENP8 block-2, SENP7 block) | SENP8 conf 73
COc1cc(OC)c(C=CC(=O)c2ccccc2O)c(OC)c1	SENP8 block-1 42 (no result: PPC-1+TRAIL kill, SENP6 block, SENP8 block-2, SENP7 block) | SENP8 conf inactive
O=C(Nc1ccccc1N1CCCC1)c1ccc([N+](=O)[O-])o1	SENP8 block-1 40 (no result: PPC-1+TRAIL kill) | SENP8 conf 54
CSCC[C@H](NC(=O)[C@@H]1CSC2c3ccccc3C(=O)N21)C(=O)N1CCC[C@H]1CO (stereo not given in full)	SENP8 block-1 62 (no result: PPC-1+TRAIL kill) | SENP8 conf inactive
CNc1ccc(/C=C/C(=O)c2cccc3ccccc23)cc1[N+](=O)[O-]	SENP8 block-1 47 | SENP8 conf inactive
O=c1[nH]c(CN2CCN(c3ccccn3)CC2)nc2c(Br)cc(Br)cc12	SENP8 block-1 44 | SENP8 conf inactive
Nn1cnnc1N/N=C/c1ccc(Cl)c([N+](=O)[O-])c1	SENP8 block-1 66 | SENP8 conf 64
CC(c1ccc2ccccc2c1)c1ccccc1C(=O)O (stereo not given)	none (no result: PPC-1+TRAIL kill, SENP6 block, SENP8 block-2, SENP7 block)
Cc1[nH]c2ccccc2c1/C=C/c1cc[n+](C)cc1	SENP8 block-1 44 (no result: SENP6 block, SENP8 block-2, SENP7 block) | SENP8 conf inactive
CC(C)CC(=O)NC(=S)Nc1ccccc1N1CCCC1	SENP8 block-1 59 | SENP8 conf inactive
NS(=O)(=O)c1ccc(N/N=C/C=C/c2ccccc2[N+](=O)[O-])cc1	none (no result: PPC-1+TRAIL kill)
CC1CCC(=NNc2ccc(C(F)(F)F)cc2[N+](=O)[O-])CC1 (stereo not given)	SENP8 block-1 43 | SENP8 conf inactive
Cc1ccc(C(=O)N2CCN(Cc3ccccc3)CC2)o1	none (no result: PPC-1+TRAIL kill)
COc1ccc2c(c1)C(=O)N(c1ccccc1OC)C(=O)C2	SENP8 block-1 69 | SENP8 conf 38
CCN(CC)S(=O)(=O)c1cc([N+](=O)[O-])ccc1NNC(=O)Nc1ccccc1OC	SENP8 block-1 51 | SENP8 conf inactive
CSc1ncccc1C(=O)N1CCCC(C(=O)c2cc(F)ccc2F)C1 (stereo not given)	SENP8 block-1 57 | SENP8 conf inactive
CNc1cc([N+](=O)[O-])ccc1N/C=C/C(=O)c1cccs1	SENP8 block-1 42 | SENP8 conf inactive
Cc1cc(C)n(-c2ccc(C(=O)OCC(=O)Nc3ccc(S(=O)(=O)N4CCCCC4)cc3)cc2)n1	SENP8 block-1 48 | SENP8 conf inactive
O=C(Nc1ccc(O)cc1)C1CC=CCC1 (stereo not given)	SENP8 block-1 41 | SENP8 conf 49
CCCn1c(SCC(=O)NC2CCCC2)nnc1-c1cccnc1	none (no result: PPC-1+TRAIL kill)
CC(C)c1cccc(C(C)C)c1NC(=O)c1ccccc1	none
O=C(NCCO)Nc1ccc2nsnc2c1	none
